Measured values from ChEMBL document CHEMBL3988442, “University of Dundee, Small-Polar-MMV Screening Library” (2021).
For some assays here: Entries with a potency or affinity are not part of this list.

Tests used:
Parameters in all cases: scale not given: direction of the effect not stated beside the values
[1] = target: Protein translocase subunit SecA (Escherichia coli (strain K12)) (UniProt P10408); experiment: Assay to Identify E. coli SecA ATPase Inhibitors; format: functional; settings: 30 µM
Protein translocase subunit SecA (Escherichia coli (strain K12)), sequence (P10408 whole entry): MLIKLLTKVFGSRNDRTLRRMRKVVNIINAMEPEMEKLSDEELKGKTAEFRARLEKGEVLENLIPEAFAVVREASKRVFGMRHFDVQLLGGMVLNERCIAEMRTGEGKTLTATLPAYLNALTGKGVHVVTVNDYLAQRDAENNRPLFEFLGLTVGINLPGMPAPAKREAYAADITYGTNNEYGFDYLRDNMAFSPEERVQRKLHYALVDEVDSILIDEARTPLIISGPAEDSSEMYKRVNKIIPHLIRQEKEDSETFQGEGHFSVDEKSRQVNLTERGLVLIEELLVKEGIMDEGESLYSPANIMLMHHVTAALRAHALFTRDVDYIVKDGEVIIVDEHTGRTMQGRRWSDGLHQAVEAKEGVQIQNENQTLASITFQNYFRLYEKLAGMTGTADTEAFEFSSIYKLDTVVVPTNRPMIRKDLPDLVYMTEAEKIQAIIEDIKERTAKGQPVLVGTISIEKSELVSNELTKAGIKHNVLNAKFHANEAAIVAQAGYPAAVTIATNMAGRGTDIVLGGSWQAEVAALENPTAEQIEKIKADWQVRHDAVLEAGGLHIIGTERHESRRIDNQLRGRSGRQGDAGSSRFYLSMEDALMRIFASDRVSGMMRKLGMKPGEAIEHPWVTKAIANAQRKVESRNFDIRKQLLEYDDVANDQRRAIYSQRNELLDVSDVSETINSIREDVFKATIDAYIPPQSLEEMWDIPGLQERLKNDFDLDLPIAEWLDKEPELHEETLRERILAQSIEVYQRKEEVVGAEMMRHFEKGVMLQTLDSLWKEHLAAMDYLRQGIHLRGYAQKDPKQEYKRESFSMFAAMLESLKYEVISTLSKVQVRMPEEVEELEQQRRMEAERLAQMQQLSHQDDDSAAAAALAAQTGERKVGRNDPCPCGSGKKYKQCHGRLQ

[2] = target: T1, Ubiquitin-activating enzyme e1, putative (Leishmania donovani (strain BPK282A1)) (UniProt E9BSI1); experiment: Leishmania donovani Ubiquitin Activating Enzyme (LdE1); format: functional; settings: 30 µM
T1 sequence (whole entry): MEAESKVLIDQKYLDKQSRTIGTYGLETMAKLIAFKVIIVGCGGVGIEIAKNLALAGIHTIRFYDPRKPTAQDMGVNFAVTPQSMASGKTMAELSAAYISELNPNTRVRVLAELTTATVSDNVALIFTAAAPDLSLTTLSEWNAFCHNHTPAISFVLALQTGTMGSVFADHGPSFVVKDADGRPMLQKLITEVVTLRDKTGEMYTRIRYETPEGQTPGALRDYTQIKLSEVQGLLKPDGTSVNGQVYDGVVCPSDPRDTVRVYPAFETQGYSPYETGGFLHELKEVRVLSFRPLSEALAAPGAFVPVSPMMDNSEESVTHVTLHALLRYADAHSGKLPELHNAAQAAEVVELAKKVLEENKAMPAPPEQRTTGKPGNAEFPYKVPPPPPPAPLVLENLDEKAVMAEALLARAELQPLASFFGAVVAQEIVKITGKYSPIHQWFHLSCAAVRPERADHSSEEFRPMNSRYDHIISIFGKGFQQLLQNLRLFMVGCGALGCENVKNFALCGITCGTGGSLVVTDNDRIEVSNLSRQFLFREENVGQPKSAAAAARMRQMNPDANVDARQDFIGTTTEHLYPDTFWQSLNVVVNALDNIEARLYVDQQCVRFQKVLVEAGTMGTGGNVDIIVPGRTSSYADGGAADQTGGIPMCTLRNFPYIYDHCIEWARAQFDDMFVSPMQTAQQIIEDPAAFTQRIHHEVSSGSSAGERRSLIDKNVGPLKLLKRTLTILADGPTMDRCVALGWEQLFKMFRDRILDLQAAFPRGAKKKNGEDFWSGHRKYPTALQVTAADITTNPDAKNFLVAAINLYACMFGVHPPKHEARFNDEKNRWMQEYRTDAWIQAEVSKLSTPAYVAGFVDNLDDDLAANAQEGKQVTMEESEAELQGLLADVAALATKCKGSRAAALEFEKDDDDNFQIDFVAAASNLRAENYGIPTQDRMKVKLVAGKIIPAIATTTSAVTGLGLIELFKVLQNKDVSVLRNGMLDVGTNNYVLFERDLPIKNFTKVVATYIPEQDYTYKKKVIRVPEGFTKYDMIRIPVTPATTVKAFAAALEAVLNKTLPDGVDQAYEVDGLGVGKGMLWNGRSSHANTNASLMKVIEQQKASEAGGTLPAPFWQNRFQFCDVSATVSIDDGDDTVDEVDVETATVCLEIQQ

[3] = target: AMP-activated protein kinase, AMPK (Homo sapiens) (UniProt P54646+O43741+P54619+Q9UGJ0+Q9Y478+Q13131+Q9UGI9); experiment: AMP-dependent Kinase enzyme assay. An in vitro enzyme assay that detects ADP turnover that is directly proportional to AMPK activity. This uses naive AMPK that is activated during the assay with MK-8722; format: functional; settings: 30 µM
[4] = target: Sialic acid-binding Ig-like lectin 9 (Homo sapiens) (UniProt Q9Y336); experiment: Hs-Siglec9 ALPHAscreen SOP 20170721; settings: 10 µM
Sialic acid-binding Ig-like lectin 9 (Homo sapiens), sequence (Q9Y336 whole entry): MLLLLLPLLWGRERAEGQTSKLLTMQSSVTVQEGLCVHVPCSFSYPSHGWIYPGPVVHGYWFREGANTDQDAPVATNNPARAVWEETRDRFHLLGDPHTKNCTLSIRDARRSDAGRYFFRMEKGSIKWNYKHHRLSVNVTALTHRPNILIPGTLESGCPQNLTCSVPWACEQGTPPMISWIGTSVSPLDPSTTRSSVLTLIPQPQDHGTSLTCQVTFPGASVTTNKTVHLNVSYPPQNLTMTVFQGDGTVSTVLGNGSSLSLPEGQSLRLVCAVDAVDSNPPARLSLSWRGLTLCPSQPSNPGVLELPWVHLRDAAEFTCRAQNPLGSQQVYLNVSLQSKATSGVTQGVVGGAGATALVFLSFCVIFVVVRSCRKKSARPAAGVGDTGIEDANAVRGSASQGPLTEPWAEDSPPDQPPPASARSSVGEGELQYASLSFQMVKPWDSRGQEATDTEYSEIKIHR

Trypanosoma cruzi = experiment: Trypanosoma cruzi phosphomannomutase and mannose-1-phosphate guanylyltransferase assay; format: functional; settings: 10 µM
[5] = target: T2, Arginase-2, mitochondrial (Homo sapiens) (UniProt P78540); experiment: in vitro enzyme assay to detect the production of urea directly proportional to the activity of Arginase II; format: functional; settings: 33.3 µM; also: in the data most compounds retested in dose-response had high values
T2 sequence (whole entry): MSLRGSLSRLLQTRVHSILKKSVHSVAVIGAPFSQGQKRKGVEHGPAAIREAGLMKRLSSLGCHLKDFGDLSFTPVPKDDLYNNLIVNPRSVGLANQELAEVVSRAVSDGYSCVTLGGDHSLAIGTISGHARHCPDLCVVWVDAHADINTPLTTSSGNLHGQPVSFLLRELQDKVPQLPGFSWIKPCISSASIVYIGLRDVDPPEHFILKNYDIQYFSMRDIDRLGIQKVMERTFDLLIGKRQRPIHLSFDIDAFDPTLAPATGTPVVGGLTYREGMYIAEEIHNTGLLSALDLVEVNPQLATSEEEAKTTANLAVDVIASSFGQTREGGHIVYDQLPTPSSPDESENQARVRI

[6] = target: T3, Proteasome subunit beta (Trypanosoma cruzi) (UniProt O96673); experiment: Trypanosoma cruzi proteasome chymotrypsin-like activity (TcProtChymo) assay.; also: in the data most compounds retested in dose-response had high values; format: functional; settings: 9.37 µM
T3 sequence (whole entry): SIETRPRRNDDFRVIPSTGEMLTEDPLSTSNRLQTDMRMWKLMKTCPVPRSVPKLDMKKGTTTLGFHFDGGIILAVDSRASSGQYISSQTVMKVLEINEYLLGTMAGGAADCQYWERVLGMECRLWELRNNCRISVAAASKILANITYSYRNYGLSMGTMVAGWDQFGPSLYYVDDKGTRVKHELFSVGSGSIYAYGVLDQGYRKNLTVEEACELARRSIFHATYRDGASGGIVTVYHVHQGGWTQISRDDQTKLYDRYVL

Homo sapiens = organism: Homo sapiens; experiment: To identify inhibition of the IFN signalling (Jak-Stat) pathway via expression of an eGFP reporter gene under the control of an IFN-stimulated response element (ISRE) containing MxA promoter.; format: functional; settings: 30 µM
[7] = target: T4, Tyrosyl-tRNA synthetase, putative (Trypanosoma cruzi (strain CL Brener)) (UniProt Q4DSP6); experiment: Trypanosoma cruzi tyrosyl tRNA synthetase (TcYRS) _High Tyrosine SOP; format: functional; settings: 30 µM; also: in the data most compounds retested in dose-response had high values
T4 sequence (whole entry): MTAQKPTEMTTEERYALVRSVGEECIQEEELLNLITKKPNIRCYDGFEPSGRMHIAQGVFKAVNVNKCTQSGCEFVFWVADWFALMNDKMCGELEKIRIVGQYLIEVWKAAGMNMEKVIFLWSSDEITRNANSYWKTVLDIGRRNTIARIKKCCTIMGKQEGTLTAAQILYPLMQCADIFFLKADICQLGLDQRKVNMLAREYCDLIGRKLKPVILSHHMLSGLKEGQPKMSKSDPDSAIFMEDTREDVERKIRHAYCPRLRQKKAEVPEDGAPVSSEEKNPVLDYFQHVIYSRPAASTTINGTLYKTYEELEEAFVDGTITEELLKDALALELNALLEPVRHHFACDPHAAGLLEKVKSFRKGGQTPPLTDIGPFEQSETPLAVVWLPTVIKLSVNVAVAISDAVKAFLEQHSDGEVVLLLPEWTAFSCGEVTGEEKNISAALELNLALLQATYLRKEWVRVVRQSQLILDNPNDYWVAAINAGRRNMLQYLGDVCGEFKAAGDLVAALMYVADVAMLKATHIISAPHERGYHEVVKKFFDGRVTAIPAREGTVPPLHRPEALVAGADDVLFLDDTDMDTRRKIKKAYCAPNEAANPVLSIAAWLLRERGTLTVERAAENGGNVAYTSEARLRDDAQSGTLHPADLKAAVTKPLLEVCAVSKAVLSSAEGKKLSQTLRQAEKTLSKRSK

[8] = target: T4, Tyrosyl-tRNA synthetase, putative (Trypanosoma cruzi (strain CL Brener)); experiment: Trypanosoma cruzi tyrosyl tRNA synthetase (TcYRS) SOP; format: functional; settings: 30 µM
[9] = target: Chromo domain-containing protein 1 (Saccharomyces cerevisiae (strain ATCC 204508 / S288c) (Baker's yeast)) (UniProt P32657); experiment: ScCHD-1 Enzyme Inhibition Assay; format: functional; settings: 30 µM; also: in the data most compounds retested in dose-response had high values
Chromo domain-containing protein 1 (Saccharomyces cerevisiae (strain ATCC 204508 / S288c) (Baker's yeast)), sequence (P32657 whole entry, the tested form may be a part): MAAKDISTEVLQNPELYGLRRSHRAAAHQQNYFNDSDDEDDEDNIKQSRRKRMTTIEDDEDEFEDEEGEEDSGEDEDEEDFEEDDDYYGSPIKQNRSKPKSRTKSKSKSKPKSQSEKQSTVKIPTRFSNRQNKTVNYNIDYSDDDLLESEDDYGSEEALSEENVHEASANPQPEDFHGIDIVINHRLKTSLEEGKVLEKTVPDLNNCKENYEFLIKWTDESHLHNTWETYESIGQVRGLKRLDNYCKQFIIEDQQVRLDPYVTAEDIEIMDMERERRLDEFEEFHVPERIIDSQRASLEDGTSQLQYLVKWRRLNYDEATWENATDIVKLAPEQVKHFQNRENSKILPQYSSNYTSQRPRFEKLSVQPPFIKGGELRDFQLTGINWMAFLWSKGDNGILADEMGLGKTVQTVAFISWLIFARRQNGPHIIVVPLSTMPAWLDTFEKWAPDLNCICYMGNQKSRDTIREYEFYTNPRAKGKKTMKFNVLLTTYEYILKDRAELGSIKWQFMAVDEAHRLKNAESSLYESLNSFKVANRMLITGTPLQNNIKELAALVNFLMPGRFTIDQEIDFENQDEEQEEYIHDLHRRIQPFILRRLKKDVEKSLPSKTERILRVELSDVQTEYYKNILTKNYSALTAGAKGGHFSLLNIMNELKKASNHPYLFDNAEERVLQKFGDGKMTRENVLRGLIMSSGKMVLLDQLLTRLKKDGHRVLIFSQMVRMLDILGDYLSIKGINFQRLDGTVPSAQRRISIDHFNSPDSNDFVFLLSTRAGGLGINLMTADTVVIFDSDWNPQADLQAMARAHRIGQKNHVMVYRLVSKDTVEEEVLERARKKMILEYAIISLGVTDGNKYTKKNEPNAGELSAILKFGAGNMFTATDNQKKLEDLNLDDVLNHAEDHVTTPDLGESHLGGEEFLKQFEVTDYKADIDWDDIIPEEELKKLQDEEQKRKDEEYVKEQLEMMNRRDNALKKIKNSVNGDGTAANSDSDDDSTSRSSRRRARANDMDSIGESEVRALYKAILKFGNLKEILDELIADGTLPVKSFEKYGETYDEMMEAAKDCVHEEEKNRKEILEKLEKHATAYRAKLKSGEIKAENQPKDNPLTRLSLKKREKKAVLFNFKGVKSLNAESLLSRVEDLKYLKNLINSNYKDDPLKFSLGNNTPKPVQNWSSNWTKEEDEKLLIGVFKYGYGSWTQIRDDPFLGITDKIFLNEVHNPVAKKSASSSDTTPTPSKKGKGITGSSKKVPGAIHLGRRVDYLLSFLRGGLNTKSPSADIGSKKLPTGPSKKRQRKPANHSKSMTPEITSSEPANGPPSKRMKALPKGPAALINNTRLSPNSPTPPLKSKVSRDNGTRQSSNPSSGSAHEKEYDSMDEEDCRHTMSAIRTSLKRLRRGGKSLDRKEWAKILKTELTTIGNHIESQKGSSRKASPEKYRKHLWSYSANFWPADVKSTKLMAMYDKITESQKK

Row | SMILES | Percent Effect [1] [%] | Percent Effect [2] [%] | Percent Effect [3] [%] | Percent Effect [4] [%] | Percent Effect (Trypanosoma cruzi) [%] | Percent Effect [5] [%] | Percent Effect [6] [%] | Percent Effect (Homo sapiens) [%] | Percent Effect [7] [%] | Percent Effect [8] [%] | Percent Effect [9] [%]
1 | CCc1ccc(CNC(=O)NC(C)CN2CCOCC2)s1 (configuration not stated) | -1.82 | 18.4 | -5.99 | -6.5 | 1.46 | 1.18 | 9.49 | 5.21 | -12.8 | 15.6 | 8.4
2 | Cc1cc(C)n(C2CN(CC(O)c3ccc(F)cc3)C2)n1 (configuration not stated) | -2.64 | -15.6 | -6.46 | 8.34 | 0.936 | -5.34 | 12.3 | 4.19 | 6.8 | 12.2 | -6.46
3 | CCN(Cc1ccco1)C(=O)c1cc(OC)c2c(c1)OCCO2 | -1.97 | -2.63 | 6.68 | 5.11 | -0.487 | 3.55 | 9.88 | -7.24 | 0 | 2.6 | -1.38
4 | Cc1ccc(S(=O)(=O)NCCNC(=O)c2ccoc2)cc1F | -4.47 | 13.3 | 4.57 | 12.1 | 5.75 | 5.21 | 15.5 | 16.4 | 3.83 | 13.6 | 86.1
5 | Nc1nc(CN2CCCC(Cn3cncn3)C2)nc2ccccc12 (configuration not stated) | 1.55 | -2.7 | -3.95 | 9.62 | 3.06 | -2.03 | -5.92 | 3.26 | 4.95 | 6.1 | 1.99
6 | CCOc1ccc(N2CCCN=C2NC(=O)c2ccccc2C)cc1 | -3.08 | 7.79 | -2.01 | 4.38 | -0.0983 | -5.52 | 9.98 | -13.7 | 6.45 | 16.1 | 106
7 | Cc1nc(N2CC[C@@H](NC(=O)c3cnccn3)[C@H](O)C2)c2ccsc2n1 | 0.273 | 8.11 | -4.4 | 15.3 | 2.7 | 3.33 | 2.41 | 46.9 | 5.82 | 19.5 | -3.51
8 | CC(C)COCC(NC(=O)c1cccnc1)c1ccco1 (configuration not stated) | -5.15 | 10.8 | -37.5 | 3.03 | 0.0943 | -4.01 | -0.54 | 16.3 | 9.36 | 11.1 | -5.14
9 | CC(C)CCc1noc(CN2CCCN(C(=O)c3ccco3)CC2)n1 | -5.45 | -8.22 | -0.00644 | 4.33 | 2.38 | -11.2 | 3.68 | 7.02 | 3.12 | 3.7 | -3.57
10 | O=C(NC1=NCCCN1c1ccc(Cl)cc1)c1cccc(Cl)c1 | -4.08 | -5.2 | 0.353 | -0.0638 | -6.39 | 1.38 | 15.1 | 3.87 | -5.38 | -8.64 | 0.69
11 | Cc1ncsc1CCC(=O)NCc1cc2n(n1)CCN(C(=O)N(C)C)C2 | -0.664 | 1.39 | -1.68 | -4.18 | -4.96 | 3.97 | 15.3 | 6.29 | 3.16 | 2.56 | -1.68
12 | O=C(COCc1nc(-c2ccncc2)no1)N1CCCC1 | -2.71 | 10.4 | 5.42 | 6.86 | 4.42 | -110 | 7.32 | -13.8 | 5.38 | 13.6 | -4.16
13 | OC(COCc1ccccc1Cl)CN1CC(n2cccn2)C1 (configuration not stated) | 1.1 | -15.8 | 3.43 | -0.349 | -1.5 | 6.9 | 14.5 | 9.39 | 4.41 | 0 | -9.18
14 | c1cnnc(N2CCCC(NCc3ccc(-n4cccn4)cc3)C2)c1 (configuration not stated) | -0.865 | -5.2 | 14.6 | 4.94 | -0.686 | 1.9 | 1.7 | 20.3 | 0.952 | 7.06 | -7.51
15 | Cc1ccc(S(=O)(=O)NC2CNC(=O)C2)cc1C (configuration not stated) | -5.32 | 8.22 | -5.53 | -8.87 | 0.588 | 1.82 | 3.9 | -1.25 | 7.53 | 12.5 | -3.53
16 | Cc1cc(C)c2cc(CNCC3CCCO3)c3nn(C)c(=O)n3c2c1 (configuration not stated) | -1.56 | 9.46 | 5.25 | 0.0533 | 2.17 | -1.62 | 7.96 | 27 | 2.15 | 9.09 | -28.2
17 | CNC(=O)[C@H]1C[C@H]2OCC[C@H]2N(Cc2ccc(C)o2)C1 | -0.274 | 7.79 | 4.6 | 0.238 | -6.02 | -4.52 | 9.57 | 7.69 | 1.06 | 8.97 | -6.31
18 | Cc1cc(CN2CCN(C(C)c3nc(C4CC4)no3)CC2)no1 (configuration not stated) | 1.42 | 8.86 | -5.67 | -3.17 | -1.33 | 4.52 | 13.4 | 28.4 | -1.04 | 5.06 | -25.2
19 | N#Cc1cccnc1NCc1cccnc1N1CCC(C(N)=O)CC1 | -4.85 | 8.11 | -4.32 | 8.48 | 0.293 | -0.744 | 12.3 | 3.17 | 3.23 | 13.6 | 1.32
20 | Cc1nn(C)c2cnn(C(C)C(=O)NCc3cccnc3)c12 (configuration not stated) | -0.721 | 20 | -1.87 | 5 | 1.18 | -1.58 | 12.8 | 17.9 | 5.29 | 17.9 | -9.71
21 | Cc1cc(-c2nnc(SCC(=O)O)n2C(C)c2ccccc2)nn1C (configuration not stated) | -4.08 | 12.5 | -0.551 | 18.6 | 6.32 | 1.77 | 14.9 | 7.01 | 9.47 | 12.8 | -1.69
22 | CSc1ncccc1C(=O)N1CCC(c2nc3c(C)cccc3[nH]2)CC1 | -5.33 | 20.8 | 6.84 | 10.4 | 3.83 | -5.52 | 16.1 | 3.12 | 7.53 | 13.6 | -10.4
